From PubChem BioAssay
The source made the active and inactive calls.

Legend:
[1] = E. coli DRC41 culture turbidity changes, primary screen, E. coli filamentation inducer project, strain DRC41, OD650, 48 h (AID 1152);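 further: E. coli MC1000 strain DRC41 lacking acrAB efflux pump and sulA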; conditions: E. coli DRC41 (acrAB sulA), higher = more signal, called active from +8 up or from −8 down
[2] = small-molecule binders of probe aLefty1, primary screen, biochemical, small-molecule microarray, 635/667 nm fluorescence (AID 1153); conditions: higher = more signal;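 further: score merges spot fluorescence with signal-to-noise ratio from the scanned slide images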
[3] = PSAC antagonists in infected red cells, primary screen, cell-based, P. falciparum Indochina, OD700, 1 h (AID 1154); conditions: P. falciparum Indochina infected RBC osmotic lysis, higher = more signal, called active from +8 up or from −8 down
[4] = PSAC antagonists in infected red cells, primary screen, cell-based, P. falciparum Indochina, OD700, 2 h (AID 1155);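 further: lysis reports solute entry through the parasite surface anion channel PSAC; channel blockers reduce lysis of infected cells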; conditions: P. falciparum Indochina infected erythrocytes, osmotic lysis OD700; higher = more signal, called active from +8 up or from −8 down
[5] = osmotic lysis modulators in infected erythrocytes, primary screen, PSAC antagonist project, cell-based, P. falciparum Indochina, OD700, 3 h (AID 1156); conditions: higher = more signal, called active from +8 up or from −8 down
[6] = PSAC antagonists in infected red cells, primary screen, cell-based, P. falciparum Indochina, OD700, 18 h (AID 1157); conditions: P. falciparum Indochina infected erythrocytes, osmotic lysis OD700, 18 h; higher = more signal, called active from +8 up or from −8 down
[7] = modulators of S6 phosphorylation in cells, primary screen, cell-based, A549, cytoblot, luminescence, serum-stimulated (AID 1158); conditions: A549 phospho-S6 cytoblot, 5 h, higher = more signal;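 further: serum-stimulated A549 lung adenocarcinoma cells; signal is phosphorylated S6 detected by cytoblot immunostaining with HRP secondary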
[8] = molecular target: NADPH oxidase 2 (Homo sapiens) (UniProt P04839); test: NOX2-dependent H2O2 signal modulators, primary screen, NOX inhibitor project, cell-based, HEK293-NOX2, PMA-stimulated, Amplex Red fluorescence (AID 1159); conditions: 45 min, higher = more signal, called active from +8 up or from −8 down; further: test concentration not given here
[9] = molecular target: NADPH oxidase 4 (Homo sapiens) (UniProt Q9NPH5); test: NOX4-dependent H2O2 signal modulators, primary screen, NOX inhibitor project, cell-based, HEK293-NOX4, tetracycline-induced, Amplex Red fluorescence (AID 1160); conditions: 45 min, higher = more signal, called active from +8 up or from −8 down
[10] = molecular target: NADPH oxidase 5 (Homo sapiens) (UniProt Q96PH1); test: NOX5-dependent H2O2 signal modulators, primary screen, NOX inhibitor project, cell-based, HEK293-NOX5, Amplex Red fluorescence (AID 1161); conditions: HEK293-NOX5, ionomycin, 45 min, higher = more signal
[11] = A549 cell viability effects, profiling panel, calcein-AM fluorescence, 48 h, basal (AID 1162); conditions: higher = more signal; further: test concentration not given here
[12] = adipocyte viability effects, profiling panel, cell-based, 3T3-L1 adipocytes, calcein-AM fluorescence, 48 h, basal (AID 1163); conditions: 3T3-L1 adipocytes viability, higher = more signal; further: test concentration not given here
[13] = HepG2 cell viability effects, profiling panel, calcein-AM fluorescence, 48 h, basal (AID 1164); conditions: higher = more signal; further: test concentration not given here
[14] = MM1S cell viability effects, profiling panel, calcein-AM fluorescence, 48 h, basal (AID 1165); conditions: higher = more signal;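 further: viability of MM1S multiple myeloma cells under basal unstimulated conditions; test concentration not given here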
[15] = basal RPMI8226 viability, no added stimulus, profiling panel, cell-based, calcein-AM fluorescence, 48 h, PK04 Diversity Set (AID 1166); conditions: RPMI8226 myeloma viability, higher = more signal;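 further: cells grown under basal conditions without added stimulus; test concentration not given here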
[16] = basal HepG2 mitochondrial membrane potential changes, profiling panel, cell-based, JC-1 fluorescence, 24 h, 100 nL compound (AID 1167); conditions: higher = more signal; further: test concentration not given here
[17] = basal 3T3-L1 adipocyte mitochondrial potential changes, profiling panel, cell-based, JC-1 fluorescence, 3T3-L1 adipocytes, 24 h, 100 nL compound (AID 1168); conditions: JC-1 mitochondrial fluorescence, higher = more signal, called active from +8 up or from −8 down; further: test concentration not given here
[18] = basal RPMI8226 mitochondrial membrane potential changes, profiling panel, cell-based, JC-1 fluorescence, 24 h, 100 nL compound (AID 1169); conditions: RPMI8226 myeloma, JC-1 mitochondrial potential fluorescence, higher = more signal; further: test concentration not given here
[19] = basal MM1S mitochondrial membrane potential changes, profiling panel, cell-based, JC-1 fluorescence, 24 h, 100 nL compound (AID 1170); conditions: higher = more signal; further: test concentration not given here
[20] = A549 lung cancer cell viability effects, profiling panel, resazurin fluorescence, 24 h, PK04 Diversity Set (AID 1171); conditions: higher = more signal, called active from +8 up or from −8 down; further: test concentration not given here

Sequence of NADPH oxidase 2 (Homo sapiens) (P04839 whole entry, looked up): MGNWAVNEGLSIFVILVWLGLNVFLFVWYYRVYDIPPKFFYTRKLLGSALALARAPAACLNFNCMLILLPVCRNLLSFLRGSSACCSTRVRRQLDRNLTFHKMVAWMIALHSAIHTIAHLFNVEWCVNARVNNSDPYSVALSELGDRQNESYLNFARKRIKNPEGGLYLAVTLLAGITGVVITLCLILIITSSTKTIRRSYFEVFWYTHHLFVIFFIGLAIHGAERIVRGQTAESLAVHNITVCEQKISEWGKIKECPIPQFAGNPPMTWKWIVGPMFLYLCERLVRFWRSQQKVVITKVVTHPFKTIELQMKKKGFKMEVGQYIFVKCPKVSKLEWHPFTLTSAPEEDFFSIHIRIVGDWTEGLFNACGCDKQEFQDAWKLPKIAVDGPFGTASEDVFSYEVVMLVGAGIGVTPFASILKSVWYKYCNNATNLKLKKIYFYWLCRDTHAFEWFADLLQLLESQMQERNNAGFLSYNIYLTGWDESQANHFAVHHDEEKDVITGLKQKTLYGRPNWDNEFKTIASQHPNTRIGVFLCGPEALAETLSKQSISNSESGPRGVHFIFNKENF
Sequence of NADPH oxidase 4 (Homo sapiens) (Q9NPH5 whole entry, looked up): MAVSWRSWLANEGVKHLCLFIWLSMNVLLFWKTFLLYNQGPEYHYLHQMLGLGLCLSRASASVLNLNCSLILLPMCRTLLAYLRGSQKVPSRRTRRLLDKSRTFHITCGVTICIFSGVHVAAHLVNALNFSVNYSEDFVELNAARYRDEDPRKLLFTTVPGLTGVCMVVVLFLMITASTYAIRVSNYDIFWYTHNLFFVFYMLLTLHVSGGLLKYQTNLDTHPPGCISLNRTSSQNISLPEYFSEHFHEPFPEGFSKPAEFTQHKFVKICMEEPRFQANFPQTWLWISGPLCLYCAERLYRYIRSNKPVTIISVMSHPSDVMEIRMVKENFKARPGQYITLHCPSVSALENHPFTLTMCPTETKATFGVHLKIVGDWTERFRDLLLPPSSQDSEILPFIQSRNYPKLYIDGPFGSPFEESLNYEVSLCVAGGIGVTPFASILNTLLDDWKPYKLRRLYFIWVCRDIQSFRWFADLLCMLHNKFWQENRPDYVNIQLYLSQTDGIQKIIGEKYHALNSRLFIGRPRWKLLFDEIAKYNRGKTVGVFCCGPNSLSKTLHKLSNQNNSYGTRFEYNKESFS
Sequence of NADPH oxidase 5 (Homo sapiens) (Q96PH1 whole entry, looked up): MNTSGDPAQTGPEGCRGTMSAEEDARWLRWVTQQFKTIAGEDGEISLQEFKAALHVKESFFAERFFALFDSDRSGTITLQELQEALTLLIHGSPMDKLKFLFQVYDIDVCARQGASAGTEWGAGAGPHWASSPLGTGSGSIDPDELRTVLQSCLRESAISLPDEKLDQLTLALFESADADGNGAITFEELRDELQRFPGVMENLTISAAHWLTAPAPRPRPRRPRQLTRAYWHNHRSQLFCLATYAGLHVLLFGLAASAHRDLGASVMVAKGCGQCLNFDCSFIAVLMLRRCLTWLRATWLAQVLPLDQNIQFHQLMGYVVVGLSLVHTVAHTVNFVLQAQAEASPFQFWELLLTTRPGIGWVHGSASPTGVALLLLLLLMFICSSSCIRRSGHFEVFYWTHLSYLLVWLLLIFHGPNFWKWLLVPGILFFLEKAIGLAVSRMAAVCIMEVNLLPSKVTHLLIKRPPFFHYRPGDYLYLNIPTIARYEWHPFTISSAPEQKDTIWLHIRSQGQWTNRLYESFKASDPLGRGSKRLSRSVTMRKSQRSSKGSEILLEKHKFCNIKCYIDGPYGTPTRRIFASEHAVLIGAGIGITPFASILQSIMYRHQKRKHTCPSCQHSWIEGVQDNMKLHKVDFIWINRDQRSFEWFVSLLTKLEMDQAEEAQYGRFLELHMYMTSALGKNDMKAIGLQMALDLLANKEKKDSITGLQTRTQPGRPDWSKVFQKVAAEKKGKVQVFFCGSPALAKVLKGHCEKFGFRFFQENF

Structure (SMILES) | z-score [1] | composite z-score [2] | z-score [3] | z-score [4] | z-score [5] | z-score [6] | z-score [7] | z-score [8] | z-score [9] | z-score [10] | z-score [11] | z-score [12] | z-score [13] | z-score [14] | z-score [15] | z-score [16] | z-score [17] | z-score [18] | z-score [19] | z-score [20]
O=C1O[C@@H](c2ccccc2)[C@@H](c2ccccc2)N2[C@@H](c3ccc(OCCO)cc3)[C@]3(C(=O)Nc4ccccc43)[C@@H](C(=O)NC[C@H](O)c3ccccc3)[C@H]12 | -0.29 (inactive) | -0.0491 | 6.58 (inactive) | 1.85 (inactive) | 0.539 (inactive) | 0.779 (inactive) | -0.29 | 1.62 (inactive) | 0.918 (inactive) | 0.81 | -0.462 | -0.0144 | -0.328 | -0.38 | -0.575 | -1.76 | -0.872 (inactive) | -0.53 | -0.226 | 0.496 (inactive)
CN1C2C=C(CCCO)C(C3C(=O)N(C(N)=O)C(=O)C32)C1c1ccc(CN2CCCC2)cc1 (stereo not given) | 0.0489 (inactive) | -0.189 | 0.114 (inactive) | 0.229 (inactive) | -0.695 (inactive) | -0.11 (inactive) | -0.0852 | -1.52 (inactive) | 0.171 (inactive) | -0.0223 | -0.814 | -0.543 | -0.357 | 0.432 | -1.22 | -0.208 | -0.655 (inactive) | 0.234 | -0.137 | 0.0528 (inactive)
COCCOC(=O)N1C(=O)[C@@]2(c3cc(C#CCCO)ccc31)[C@H](C(=O)N1CCc3cc(OC)c(OC)cc3C1)[C@H]1C(=O)O[C@H](c3ccccc3)[C@H](c3ccccc3)N1[C@@H]2c1ccc(O)cc1 | 0.38 (inactive) | 0.88 | 1.49 (inactive) | 0.349 (inactive) | 0.262 (inactive) | 0.222 (inactive) | 0.113 | 1.26 (inactive) | 0.706 (inactive) | 1.29 | -0.235 | 0.0133 | 2.58 | 0.587 | 0.245 | -0.404 | 0.0353 (inactive) | -0.385 | -0.546 | -0.689 (inactive)
COc1ccc(COC2OC[C@]3(C)[C@H]4C5=C(CN3C(=O)OC(C)(C)C)[C@H](C)C(CO)C(CO)C5CC[C@@H]24)cc1 (stereo not given in full) | -2.31 (inactive) | 0.638 | 1.81 (inactive) | 0.0544 (inactive) | 1.95 (inactive) | 0.741 (inactive) | -0.139 | -0.543 (inactive) | -3.44 (inactive) | -3.88 | -0.963 | 0.627 | -0.0917 | 0.0355 | -1.17 | 1.24 | -0.685 (inactive) | 0.429 | 0.0993 | -1.34 (inactive)
COc1ccc([Si](C)(C)[C@H]2[C@H](CC(=O)N3CCC[C@H]3CO)O[C@@]3(C(=O)N(Cc4cccc(N5C(=O)c6cccc7cccc5c67)c4)c4ccccc43)[C@@H]2C)cc1 | -0.577 (inactive) | 0.302 | 7.61 (inactive) | 0.753 (inactive) | 0.442 (inactive) | 0.623 (inactive) | -0.366 | 1.35 (inactive) | -0.292 (inactive) | 4.06 | -0.577 | 0.453 | -0.507 | -1.99 | -3.99 | 1.12 | -0.69 (inactive) | -1.12 | -0.388 | -0.892 (inactive)
CC(C)N1C(=O)[C@@]2(Cc3ccccc31)c1ccccc1C(=O)N(C1CCCCC1)[C@H]2c1ccc(CO)cc1 | 0.04 (inactive) | -0.101 | 0.206 (inactive) | 0.195 (inactive) | 0.516 (inactive) | 0.378 (inactive) | 0.0252 | 0.111 (inactive) | 0.217 (inactive) | -0.638 | -0.0998 | 0.0621 | -0.775 | -0.546 | 0.0484 | 0.095 | 0.327 (inactive) | 0.378 | -1.79 | 2.32 (inactive)
COC(=O)C(CC#Cc1ccc2c(c1)[C@]1(C(=O)N2)[C@H](C(=O)O)[C@H]2C(=O)O[C@H](c3ccccc3)[C@H](c3ccccc3)N2[C@@H]1c1ccc(O)cc1)C(=O)OC | -0.818 (inactive) | 0.145 | 1.83 (inactive) | -0.038 (inactive) | -0.15 (inactive) | -0.0548 (inactive) | 0.148 | 0.699 (inactive) | -0.0438 (inactive) | 0.921 | -0.389 | -0.405 | 0.0982 | -0.0724 | -0.263 | -2.08 | -0.269 (inactive) | -0.28 | -0.331 | 0.831 (inactive)
COC(=O)[C@@]1(Cc2ccc(F)cc2)[C@H]2c3cc(C(=O)N(C)C)n(Cc4ccc(S(C)(=O)=O)cc4)c3C[C@H]2CN1C(=O)c1ccccc1 | -0.367 (inactive) | 0.277 | 1.32 (inactive) | 0.495 (inactive) | 1.01 (inactive) | 0.739 (inactive) | -0.594 | 0.713 (inactive) | 0.668 (inactive) | 0.274 | -0.379 | -0.631 | 0.137 | 0.373 | -0.198 | 3.32 | -0.224 (inactive) | 0.059 | 0.125 | -0.46 (inactive)
C=C[C@H](COC(C)=O)N(C(=O)OC(C)(C)C)S(=O)(=O)c1ccc(Br)cc1 | 1.34 (inactive) | 0.312 | 0.874 (inactive) | -0.141 (inactive) | -0.301 (inactive) | 0.0544 (inactive) | 0.314 | 0.406 (inactive) | 0.356 (inactive) | -0.772 | 1.67 | 0.49 | 1.36 | -0.138 | 0.0593 | -0.87 | -0.614 (inactive) | -0.931 | -0.406 | 0.708 (inactive)
O=C1NC(=O)C2C1C=CC(C(O)C(c1ccccc1)c1ccccc1)N2Nc1ccc(Cl)cc1Cl (stereo not given) | -1.53 (inactive) | 0.42 | 8.4 (active) | 2.11 (inactive) | 0.537 (inactive) | 2.49 (inactive) | -1.02 | -0.421 (inactive) | -5.03 (inactive) | -2.4 | -2.92 | 0.205 | -2.7 | -3.71 | -4.14 | -3.99 | -0.283 (inactive) | -0.925 | -0.133 | -1.18 (inactive)
O=C1[C@H]2C=C(Br)[C@H](C[C@@H]2c2ccccc2)[C@@]12CO2 | -1.47 (inactive) | 0.0041 | 1.22 (inactive) | 0.497 (inactive) | 0.637 (inactive) | 0.279 (inactive) | -0.327 | 0.242 (inactive) | 0.141 (inactive) | -0.855 | -1.18 | -0.559 | -0.675 | -2.95 | -2.49 | -1.69 | 0.0869 (inactive) | -0.323 | -0.609 | -0.541 (inactive)
O=C(NCc1ccccc1)[C@@]1(Cc2ccccc2)N=C(c2ccc(OCCCO)cc2)O[C@H]1c1ccccc1 | 0.179 (inactive) | 0.609 | 13.5 (active) | 2.11 (inactive) | 1.5 (inactive) | 0.86 (inactive) | -0.0312 | -1.28 (inactive) | 0.98 (inactive) | 0.756 | -2.86 | 0.967 | -2.26 | -1.42 | -3.32 | 1.19 | -0.357 (inactive) | -1.02 | -1.55 | -0.331 (inactive)
CN(C)C(=O)[C@]1(Cc2ccccc2N=[N+]=[N-])N=C(c2ccc(OCCCO)cc2)O[C@@H]1c1ccccc1 | 0.327 (inactive) | 0.112 | 30.2 (active) | 27.5 (active) | 2.4 (inactive) | 2.53 (inactive) | 1.38 | -0.906 (inactive) | -0.433 (inactive) | -1.67 | -0.54 | -0.958 | 0.351 | -1.02 | -2.57 | 0.397 | 0.6 (inactive) | -1.1 | -1.27 | -0.32 (inactive)
